A number with no mark means an inactive call. For some assays here: Measured potencies and affinities stand elsewhere. Active and inactive are the calls of the source. Unless noted, the rule behind the calls is not given here. Non-standard residues stand in square brackets, D forms with d. Residues, ends and D or L forms follow the SMILES beside them. *: point of attachment. Butanoyl(4-(4-HOPh)) = O=C(CCCc1ccc(O)cc1)*
Assays:
[1] = antimalarial activity against Dd2 strain (AID 2302;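 active = growth inhibition above 50% at the single 2 µM test dose, taken to imply half-maximal potency below 2 µM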;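 note: 0% = DMSO untreated growth and 100% = chloroquine plus artemisinin killed control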); settings: P. falciparum Dd2 in RBCs, LDH growth readout, 72 h; at 2 µM; active compounds read high
[2] = human hepatoma cell viability loss – ATP luminescence, cytotoxicity control for P. falciparum antimalarial project, primary screen (AID 2303;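 active = inhibition above 50%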;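 note: 0% = DMSO wells and 100% = digitonin-killed cells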); settings: HepG2 viability, 24-48 h, at 10 µM, active compounds read high
[3] = biological target: L-lactate dehydrogenase (Plasmodium falciparum (isolate CDC / Honduras)) (UniProt Q27743); assay: PfLDH activity inhibition – cell lysate, 3D7 strain, counter-screen for P. falciparum growth inhibition project (AID 2304);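 note: 0% = vehicle and 100% = reference inhibitor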; settings: P. falciparum 3D7 crude extract, LDH APAD/NBT absorbance; at 2 µM; active compounds read high
Sequence of L-lactate dehydrogenase (Plasmodium falciparum (isolate CDC / Honduras)) (Q27743 whole entry, looked up): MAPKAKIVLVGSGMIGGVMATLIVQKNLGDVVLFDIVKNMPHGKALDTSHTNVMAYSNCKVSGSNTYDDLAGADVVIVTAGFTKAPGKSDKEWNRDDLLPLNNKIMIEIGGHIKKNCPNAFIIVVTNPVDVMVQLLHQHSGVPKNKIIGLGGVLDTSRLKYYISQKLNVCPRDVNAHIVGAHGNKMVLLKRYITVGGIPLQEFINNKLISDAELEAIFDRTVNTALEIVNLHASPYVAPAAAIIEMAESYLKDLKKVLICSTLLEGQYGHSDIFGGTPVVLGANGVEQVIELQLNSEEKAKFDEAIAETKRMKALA

[4] = inhibition of 3D7 malaria parasite growth – strain 3D7 (AID 2306);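 note: 0% = DMSO wells and 100% = chloroquine plus artemisinin control wells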; settings: P. falciparum 3D7 erythrocytic growth, LDH absorbance, 72 h; at 2 µM; active compounds read high
[5] = biological target: Calcium-dependent protein kinase 1 (Plasmodium falciparum (isolate 3D7)) (UniProt P62344); assay: PfCDPK1 kinase inhibitors, biochemical, TCAMS library (AID 1159585; cut-off not given, nearly all actives have IC50 up to about 0.98 µM;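 note: inhibitors leave more ATP so luminescence rises with inhibition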); settings: recombinant PfCDPK1, Kinase-Glo ATP depletion luminescence
Sequence of Calcium-dependent protein kinase 1 (Plasmodium falciparum (isolate 3D7)) (P62344 whole entry, looked up): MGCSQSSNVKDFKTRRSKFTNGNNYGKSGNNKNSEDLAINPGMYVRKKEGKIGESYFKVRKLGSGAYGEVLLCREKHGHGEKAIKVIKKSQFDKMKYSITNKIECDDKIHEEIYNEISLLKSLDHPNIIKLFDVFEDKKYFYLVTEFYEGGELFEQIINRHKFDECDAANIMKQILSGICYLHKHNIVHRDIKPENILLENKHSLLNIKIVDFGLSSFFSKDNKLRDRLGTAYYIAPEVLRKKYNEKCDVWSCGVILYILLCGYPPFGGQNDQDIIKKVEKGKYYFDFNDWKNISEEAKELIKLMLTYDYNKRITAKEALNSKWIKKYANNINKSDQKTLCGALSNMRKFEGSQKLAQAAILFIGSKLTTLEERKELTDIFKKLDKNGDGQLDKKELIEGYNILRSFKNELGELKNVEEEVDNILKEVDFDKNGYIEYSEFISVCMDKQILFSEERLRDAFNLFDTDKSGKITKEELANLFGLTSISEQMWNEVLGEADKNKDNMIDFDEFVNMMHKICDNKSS

[6] = biological target: Plasmodium falciparum protein kinase 6 (PK6, PF3D7_1337100) (UniProt Q8IDW1); assay: PfPK6 kinase inhibitors, biochemical, TCAMS library (AID 1159586); settings: recombinant PfPK6, Kinase-Glo ATP depletion luminescence
Sequence of Plasmodium falciparum protein kinase 6 (PK6, PF3D7_1337100) (Q8IDW1 1-305): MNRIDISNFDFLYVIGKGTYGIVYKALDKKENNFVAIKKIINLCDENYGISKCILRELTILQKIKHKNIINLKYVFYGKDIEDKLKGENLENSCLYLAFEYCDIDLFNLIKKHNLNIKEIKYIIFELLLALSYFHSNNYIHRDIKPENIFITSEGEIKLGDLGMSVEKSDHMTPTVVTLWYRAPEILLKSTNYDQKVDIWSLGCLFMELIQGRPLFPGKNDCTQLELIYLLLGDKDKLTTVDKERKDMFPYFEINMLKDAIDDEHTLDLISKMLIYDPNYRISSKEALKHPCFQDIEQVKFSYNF

[7] = biological target: Protein kinase 7 (PK7), Plasmodium falciparum 3D7 (PF3D7_0213400) (UniProt Q7YTF7); assay: inhibition of Plasmodium PK7 catalytic activity – biochemical, TCAMS antimalarial set, Kinase-Glo luminescence (AID 1159587); settings: recombinant PfPK7, Kinase-Glo ATP depletion luminescence
Sequence of Protein kinase 7 (PK7), Plasmodium falciparum 3D7 (PF3D7_0213400) (Q7YTF7 1-343): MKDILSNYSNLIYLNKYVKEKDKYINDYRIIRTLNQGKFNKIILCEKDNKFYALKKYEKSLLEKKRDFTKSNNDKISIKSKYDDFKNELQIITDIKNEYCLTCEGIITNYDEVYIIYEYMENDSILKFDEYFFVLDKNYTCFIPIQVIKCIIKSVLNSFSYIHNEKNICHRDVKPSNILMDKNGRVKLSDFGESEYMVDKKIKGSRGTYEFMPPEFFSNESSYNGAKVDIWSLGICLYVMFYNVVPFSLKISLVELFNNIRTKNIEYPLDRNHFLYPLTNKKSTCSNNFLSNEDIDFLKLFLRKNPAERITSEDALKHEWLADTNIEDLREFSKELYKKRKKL

[8] = biological target: Calcium-dependent protein kinase 4 (Plasmodium falciparum (isolate 3D7)) (UniProt Q8IBS5); assay: PfCDPK4 kinase inhibitors, biochemical, TCAMS library (AID 1159588; cut-off not given, nearly all actives have IC50 up to about 0.91 µM); settings: recombinant PfCDPK4, Kinase-Glo ATP depletion luminescence
Sequence of Calcium-dependent protein kinase 4 (Plasmodium falciparum (isolate 3D7)) (Q8IBS5 whole entry, looked up): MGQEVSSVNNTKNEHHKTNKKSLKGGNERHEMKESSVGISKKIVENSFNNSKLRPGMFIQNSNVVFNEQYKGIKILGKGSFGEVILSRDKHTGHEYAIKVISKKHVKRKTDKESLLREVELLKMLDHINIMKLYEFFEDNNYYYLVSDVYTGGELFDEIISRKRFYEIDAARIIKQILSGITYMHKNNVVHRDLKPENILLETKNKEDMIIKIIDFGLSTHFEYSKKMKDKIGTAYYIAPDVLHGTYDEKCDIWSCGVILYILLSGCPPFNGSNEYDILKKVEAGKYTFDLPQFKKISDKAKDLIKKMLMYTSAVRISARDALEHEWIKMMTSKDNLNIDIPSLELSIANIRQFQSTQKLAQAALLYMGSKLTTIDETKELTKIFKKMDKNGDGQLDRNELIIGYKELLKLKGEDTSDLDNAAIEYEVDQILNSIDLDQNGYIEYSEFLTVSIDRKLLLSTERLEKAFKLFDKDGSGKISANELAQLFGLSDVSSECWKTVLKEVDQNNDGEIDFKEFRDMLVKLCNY

COc1ccc2nccc(NN=Cc3ccccc3Cl)c2c1
growth inhibition [1]: 99% (active)
inhibition [2]: 29%
inhibition [3]: -4%
growth inhibition [4]: 100% (active)
outcome [5]: inactive
outcome [6]: inactive
outcome [7]: inactive
outcome [8]: inactive

O=C(Nc1ccccc1)Nc1ccc(-c2cccc(-c3nc4ccc(C(F)(F)F)cc4[nH]3)c2)cc1
growth inhibition [1]: 73% (active)
inhibition [2]: 59% (active)
inhibition [3]: 4%
growth inhibition [4]: 101% (active)
outcome [5]: inactive
outcome [6]: inactive
outcome [7]: inactive
outcome [8]: inactive

COc1ccc(Cn2c(Nc3cccc(C(F)(F)F)c3)nc3cc(C(=O)NC4CC4)cnc32)cc1Cl
growth inhibition [1]: 96% (active)
inhibition [2]: -2%
inhibition [3]: -3%
growth inhibition [4]: 94% (active)
outcome [5]: inactive
outcome [6]: inactive
outcome [7]: inactive
outcome [8]: inactive

O=C(CN1CCC(NCc2cnc(-c3ccc(Cl)cc3)[nH]2)CC1)N1CCc2ccccc21
growth inhibition [1]: 5%
inhibition [2]: 11%
inhibition [3]: -8%
growth inhibition [4]: 100% (active)
outcome [5]: inactive
outcome [6]: inactive
outcome [7]: inactive
outcome [8]: inactive

CN1CCN(c2ccc3nc(-c4ccc5nc(-c6ccc(O)cc6)[nH]c5c4)[nH]c3c2)CC1
growth inhibition [1]: 100% (active)
inhibition [2]: -11%
inhibition [3]: 3%
growth inhibition [4]: 99% (active)
outcome [5]: inactive
outcome [6]: inactive
outcome [7]: inactive
outcome [8]: inactive

Cc1ccc2nc3ccccc3c(NCCN3CCN(C)CC3)c2c1
growth inhibition [1]: 6%
inhibition [2]: 19%
inhibition [3]: -7%
growth inhibition [4]: 101% (active)
outcome [5]: inactive
outcome [6]: inactive
outcome [7]: inactive
outcome [8]: inactive

NC(N)=NN=Cc1cc2ccccc2c2ccccc12
growth inhibition [1]: 63% (active)
inhibition [2]: 25%
inhibition [3]: 4%
growth inhibition [4]: 100% (active)
outcome [5]: inactive
outcome [6]: inactive
outcome [7]: inactive
outcome [8]: inactive

O=C(c1ccc(-c2ccc(-c3nc4ccc(C(F)(F)F)cc4[nH]3)s2)cc1)N1CCCCC1CN1CCC(O)C1 (stereo not given)
growth inhibition [1]: 80% (active)
inhibition [2]: 90% (active)
inhibition [3]: 3%
growth inhibition [4]: 92% (active)
outcome [5]: inactive
outcome [6]: inactive
outcome [7]: inactive
outcome [8]: inactive

CCC(CC)(CCC#N)CN(C[C@@H](O)[C@H](Cc1ccccc1)NC(=O)OC(C)(C)C)S(=O)(=O)c1ccc(OC)cc1
growth inhibition [1]: 66% (active)
inhibition [2]: -12%
inhibition [3]: 0%
growth inhibition [4]: 82% (active)
outcome [5]: inactive
outcome [6]: inactive
outcome [7]: inactive
outcome [8]: inactive

O=C(NCC(=O)N1CCC[C@H]1C(=O)O)[C@@H](Cc1ccccc1)NC(=O)[C@@H]1CCCN1C(=O)CCCc1ccc(O)cc1 ({Butanoyl(4-(4-HOPh))}-P[dF]GP-OH)
growth inhibition [1]: 1%
inhibition [2]: 1%
inhibition [3]: 3%
growth inhibition [4]: 81% (active)
outcome [5]: inactive
outcome [6]: inactive
outcome [7]: inactive
outcome [8]: inactive

O=C(COc1ccc(Cl)c(Cl)c1)NCCCCCN1CCCN(C(=O)Nc2cc(Cl)cc(Cl)c2)CC1
growth inhibition [1]: 1%
inhibition [2]: 44%
inhibition [3]: -5%
growth inhibition [4]: 89% (active)
outcome [5]: inactive
outcome [6]: inactive
outcome [7]: inactive
outcome [8]: inactive

Cn1cnc(CCNC(=O)c2cccc(-c3cccc(-c4nc5ccc(C(F)(F)F)cc5[nH]4)c3)c2)c1
growth inhibition [1]: 45%
inhibition [2]: 37%
inhibition [3]: 4%
growth inhibition [4]: 100% (active)
outcome [5]: inactive
outcome [6]: inactive
outcome [7]: inactive
outcome [8]: inactive

O=c1c2ccccc2[nH]c2nc3ccccc3c(Nc3ccccc3)c12
growth inhibition [1]: 97% (active)
inhibition [2]: 8%
inhibition [3]: 6%
growth inhibition [4]: 98% (active)
outcome [5]: inactive
outcome [6]: inactive
outcome [7]: inactive
outcome [8]: inactive

c1ccc(CNc2nc(NCCN3CCCCC3)nc3ccccc23)cc1
growth inhibition [1]: 8%
inhibition [2]: 19%
inhibition [3]: -11%
growth inhibition [4]: 87% (active)
outcome [5]: inactive
outcome [6]: inactive
outcome [7]: inactive
outcome [8]: inactive

COCC(=O)Nc1nc2ccccc2[nH]1
growth inhibition [1]: 1%
inhibition [2]: -14%
inhibition [3]: -5%
growth inhibition [4]: 98% (active)
outcome [5]: inactive
outcome [6]: inactive
outcome [7]: inactive
outcome [8]: inactive

CCOC(=O)c1cn(CC)c2cc(O[C@H]3CCN(C(=O)OC(C)(C)C)C3)ccc2c1=O
growth inhibition [1]: 75% (active)
inhibition [2]: 9%
inhibition [3]: -1%
growth inhibition [4]: 98% (active)
outcome [5]: inactive
outcome [6]: inactive
outcome [7]: inactive
outcome [8]: inactive

CC(C)N(C(=O)CSc1nc2cc(Cl)ccc2c(=O)n1Cc1ccccc1)C(C)C
growth inhibition [1]: 97% (active)
inhibition [2]: -14%
inhibition [3]: -5%
growth inhibition [4]: 100% (active)
outcome [5]: inactive
outcome [6]: inactive
outcome [7]: inactive
outcome [8]: inactive

Cc1ccc(Nc2nc(NN=Cc3cc4c(cc3Br)OCO4)nc(Nc3ccc([N+](=O)[O-])cc3)n2)cc1C
growth inhibition [1]: 89% (active)
inhibition [2]: 23%
inhibition [3]: -2%
growth inhibition [4]: 100% (active)
outcome [5]: inactive
outcome [6]: inactive
outcome [7]: inactive
outcome [8]: inactive

COc1cc2nc(N3CCC(C(N)=O)CC3)nc(NCc3ccccc3)c2cc1OC
growth inhibition [1]: 23%
inhibition [2]: 23%
inhibition [3]: -7%
growth inhibition [4]: 100% (active)
outcome [5]: inactive
outcome [6]: inactive
outcome [7]: inactive
outcome [8]: inactive

CC(=NNC(=S)Nc1ccccc1Cl)c1ccccn1
growth inhibition [1]: 99% (active)
inhibition [2]: 69% (active)
inhibition [3]: 6%
growth inhibition [4]: 100% (active)
outcome [5]: inactive
outcome [6]: inactive
outcome [7]: inactive
outcome [8]: inactive

CCc1ccc(C2CCN(CCCCNC(=O)c3ccc(-c4ccc(Cl)cc4)cc3)CC2)c(O)c1
growth inhibition [1]: 99% (active)
inhibition [2]: 48%
inhibition [3]: 2%
growth inhibition [4]: 101% (active)
outcome [5]: inactive
outcome [6]: inactive
outcome [7]: inactive
outcome [8]: inactive

O=c1cc(NCCCNCc2cc3c(Cl)cccc3s2)[nH]c2ccccc12
growth inhibition [1]: 57% (active)
inhibition [2]: 6%
inhibition [3]: -7%
growth inhibition [4]: 102% (active)
outcome [5]: inactive
outcome [6]: inactive
outcome [7]: inactive
outcome [8]: inactive

COC(=O)C(NC(=O)c1ccc(-c2ccc(-c3nc4ccccc4[nH]3)s2)cc1)c1ccc(O)cc1 (stereo not given)
growth inhibition [1]: 49%
inhibition [2]: 99% (active)
inhibition [3]: 3%
growth inhibition [4]: 83% (active)
outcome [5]: inactive
outcome [6]: inactive
outcome [7]: inactive
outcome [8]: inactive

N#Cc1ccc(C(=O)Nc2ccc(Cl)c(N3CCN(CCc4ccccc4)CC3)c2)cc1
growth inhibition [1]: 35%
inhibition [2]: 5%
inhibition [3]: 5%
growth inhibition [4]: 90% (active)
outcome [5]: inactive
outcome [6]: inactive
outcome [7]: inactive
outcome [8]: inactive

COc1ccc(NC(=O)Nc2cccc(-c3ccc(-c4nc5ccc(C(F)(F)F)cc5[nH]4)cc3)c2)cc1
growth inhibition [1]: 29%
inhibition [2]: 46%
inhibition [3]: 6%
growth inhibition [4]: 101% (active)
outcome [5]: inactive
outcome [6]: inactive
outcome [7]: inactive
outcome [8]: inactive

CN(C)Cc1ccc2cc(NC(=O)c3ccc(-c4ccc(Cl)cc4)cc3)ccc2c1
growth inhibition [1]: 22%
inhibition [2]: 21%
inhibition [3]: -3%
growth inhibition [4]: 92% (active)
outcome [5]: inactive
outcome [6]: inactive
outcome [7]: inactive
outcome [8]: inactive

COc1ccc2[nH]c(C(=O)Nc3ccc4nc(-c5ccccc5)[nH]c4c3)cc2c1
growth inhibition [1]: 23%
inhibition [2]: 51% (active)
inhibition [3]: -1%
growth inhibition [4]: 96% (active)
outcome [5]: inactive
outcome [6]: inactive
outcome [7]: inactive
outcome [8]: inactive

C=CCNc1cc(-c2ccccn2)nc(-c2ccccn2)n1
growth inhibition [1]: 79% (active)
inhibition [2]: 78% (active)
inhibition [3]: -2%
growth inhibition [4]: 94% (active)
outcome [5]: inactive
outcome [6]: inactive
outcome [7]: inactive
outcome [8]: inactive

c1cc(Cc2ccc(Nc3c4ccccc4nc4ccccc34)cc2)cc(Nc2c3ccccc3nc3ccccc23)c1
growth inhibition [1]: 100% (active)
inhibition [2]: 91% (active)
inhibition [3]: -5%
growth inhibition [4]: 100% (active)
outcome [5]: inactive
outcome [6]: inactive
outcome [7]: inactive
outcome [8]: inactive

CS(=O)(=O)NCCCNCc1cccc(-c2ccc(-c3nc4ccc(C(F)(F)F)cc4[nH]3)s2)c1
growth inhibition [1]: 51% (active)
inhibition [2]: 11%
inhibition [3]: -8%
growth inhibition [4]: 100% (active)
outcome [5]: inactive
outcome [6]: inactive
outcome [7]: inactive
outcome [8]: inactive

CC(C)CCN1CCCN(Cc2cccc(NC(=O)c3cc4ccccc4s3)c2)CC1
growth inhibition [1]: 8%
inhibition [2]: 34%
inhibition [3]: 1%
growth inhibition [4]: 96% (active)
outcome [5]: inactive
outcome [6]: inactive
outcome [7]: inactive
outcome [8]: inactive

Nc1nc(N)c2c(Cl)c(N(Cc3ccccc3)Cc3ccccc3)ccc2n1
growth inhibition [1]: 2%
inhibition [2]: 66% (active)
inhibition [3]: 2%
growth inhibition [4]: 96% (active)
outcome [5]: inactive
outcome [6]: inactive
outcome [7]: inactive
outcome [8]: inactive

CN(C)CCCOc1ccccc1CN1CC[C@H](NC(=O)c2ccc(Cl)c(Cl)c2)C1
growth inhibition [1]: 54% (active)
inhibition [2]: 42%
inhibition [3]: -3%
growth inhibition [4]: 94% (active)
outcome [5]: inactive
outcome [6]: inactive
outcome [7]: inactive
outcome [8]: inactive

Cc1noc(C)c1-c1ccc2c(Nc3ccc([N+](=O)[O-])cc3)c(C(N)=O)cnc2c1
growth inhibition [1]: 98% (active)
inhibition [2]: 4%
inhibition [3]: 4%
growth inhibition [4]: 100% (active)
outcome [5]: inactive
outcome [6]: inactive
outcome [7]: inactive
outcome [8]: inactive

Cc1cc(N2CCCC2)nc(Nc2ccc(NC(=O)c3ccc(Br)o3)cc2)n1
growth inhibition [1]: 57% (active)
inhibition [2]: 17%
inhibition [3]: 0%
growth inhibition [4]: 99% (active)
outcome [5]: inactive
outcome [6]: inactive
outcome [7]: inactive
outcome [8]: inactive

Cc1cc(Nc2ccccc2)nc(Nc2ccccc2)n1
growth inhibition [1]: 74% (active)
inhibition [2]: 0%
inhibition [3]: -1%
growth inhibition [4]: 96% (active)
outcome [5]: inactive
outcome [6]: inactive
outcome [7]: inactive
outcome [8]: inactive

CCOC(=O)/C(=N\OC(C(=O)OC(C)(C)C)c1ccccc1)c1csc(NC(c2ccccc2)(c2ccccc2)c2ccccc2)n1 (stereo not given)
growth inhibition [1]: 68% (active)
inhibition [2]: 14%
inhibition [3]: 5%
growth inhibition [4]: 89% (active)
outcome [5]: inactive
outcome [6]: inactive
outcome [7]: inactive
outcome [8]: inactive

COc1ccc2nccc([C@@H](O)CN3CCC(c4cc(-c5ccc(Cl)cc5)n[nH]4)CC3)c2n1
growth inhibition [1]: 56% (active)
inhibition [2]: 43%
inhibition [3]: 0%
growth inhibition [4]: 97% (active)
outcome [5]: inactive
outcome [6]: inactive
outcome [7]: inactive
outcome [8]: inactive

Cc1nnsc1C(=O)Nc1cccc(-c2ccc(-c3nc4ccc(F)cc4[nH]3)cc2)c1
growth inhibition [1]: 89% (active)
inhibition [2]: 51% (active)
inhibition [3]: 4%
growth inhibition [4]: 100% (active)
outcome [5]: inactive
outcome [6]: inactive
outcome [7]: inactive
outcome [8]: inactive

CO/C(=C\C=C\c1cc2cc(Cl)c(Cl)cc2[nH]1)C(=O)NC1C[C@H]2CC[C@@H](C1)N2C (stereo not given in full)
growth inhibition [1]: 23%
inhibition [2]: 46%
inhibition [3]: -4%
growth inhibition [4]: 88% (active)
outcome [5]: inactive
outcome [6]: inactive
outcome [7]: inactive
outcome [8]: inactive
